Over roughly 33,000 sequences, “E-score (-0.5 to 0.5)” has its median near -0.021; the highest 2% begin near 0.32. The full list was thinned out, with the highest values kept by preference.
These sequences were tested against T1, Zap1 (UniProt P47043) (assay: PBM E-score (8-mer binding enrichment) (E-score (-0.5 to 0.5)); higher = stronger / more preferred TF binding). Settings: protein concentration: 200 nM; construct: GST-full length.
T1 sequence: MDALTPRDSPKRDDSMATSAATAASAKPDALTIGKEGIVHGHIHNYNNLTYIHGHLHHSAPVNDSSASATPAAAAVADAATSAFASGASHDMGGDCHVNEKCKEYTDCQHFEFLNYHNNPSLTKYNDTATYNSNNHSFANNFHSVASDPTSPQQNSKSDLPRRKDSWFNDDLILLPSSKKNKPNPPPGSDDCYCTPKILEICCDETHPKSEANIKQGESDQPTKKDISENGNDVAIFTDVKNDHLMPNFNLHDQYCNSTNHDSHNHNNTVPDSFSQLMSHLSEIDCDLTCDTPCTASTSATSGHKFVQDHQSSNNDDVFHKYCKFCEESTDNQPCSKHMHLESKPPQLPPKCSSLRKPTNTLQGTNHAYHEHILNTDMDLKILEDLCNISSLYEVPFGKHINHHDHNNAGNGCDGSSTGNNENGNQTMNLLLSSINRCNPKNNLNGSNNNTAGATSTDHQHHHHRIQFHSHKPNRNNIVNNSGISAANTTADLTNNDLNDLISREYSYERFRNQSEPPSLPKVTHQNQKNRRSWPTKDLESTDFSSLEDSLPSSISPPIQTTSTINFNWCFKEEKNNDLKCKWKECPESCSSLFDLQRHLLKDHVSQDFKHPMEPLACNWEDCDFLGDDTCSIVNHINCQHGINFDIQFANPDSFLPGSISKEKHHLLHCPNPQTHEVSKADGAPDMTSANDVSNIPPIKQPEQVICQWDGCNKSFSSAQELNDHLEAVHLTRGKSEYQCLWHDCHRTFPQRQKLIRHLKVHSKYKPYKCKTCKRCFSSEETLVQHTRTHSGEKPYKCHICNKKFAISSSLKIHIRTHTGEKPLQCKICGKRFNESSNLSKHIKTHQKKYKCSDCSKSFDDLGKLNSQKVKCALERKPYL
Procedure, shortened: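 Using PURExpress in vitro transcription/translation, GST-tagged yeast transcription factors were made in full-length or DNA-binding-domain form. These were applied at about 100-200 nM to double-stranded universal all-10-mer Agilent arrays, and bound protein was detected with fluorescent anti-GST. Scans were normalised with masliner before the Universal PBM Analysis Suite assigned E-scores to ungapped eight-base words pooled with their reverse complements.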

Row | Sequence | PBM E-score
1 | CACTACCG | 0.129
2 | AACAACCG | 0.1
3 | ATGGTTGG | -0.0414
4 | ATCTTATG | -0.00019
5 | CACCTAAA | 0.191
6 | CCCCTAAC | 0.232
7 | CCTGGCCC | -0.0746
8 | CGCTTTGA | 0.0708
9 | ACCTACCC | 0.316
10 | AGTAACCA | 0.387
11 | TAGGGTAA | 0.396
12 | ACGAAATG | 0.0348
13 | ATCCCTAC | -0.023
14 | TGGTTAAA | 0.379
15 | CCAAAACC | 0.331
16 | AGTGCAAC | 0.0909
17 | CGAGCTAA | -0.031
18 | AGGTACCA | 0.347
19 | ATGACCTG | 0.303
20 | AAGGTACA | 0.223
21 | AGAGAGAC | -0.00859
22 | ATGAGCAA | -0.0417
23 | AAGCGGGC | -0.335
24 | ATCCAGAA | 0.159
25 | GTGAATTA | 0.206

Row | Sequence | PBM E-score
26 | CGTTAACA | 0.00812
27 | ATGTCATA | -0.0263
28 | GCGTGACC | 0.326
29 | GATTCCTA | 0.0308
30 | CGGAATCA | -0.0619
31 | AAAACCCG | 0.131
32 | ACACAATC | 0.00143
33 | AATCTTTG | 0.114
34 | CTAACCAA | 0.262
35 | CATATGGA | -0.057
36 | CTGCGCAC | -0.0749
37 | AAAGGGGC | -0.00977
38 | ATCTTAAC | 0.142
39 | CACTACGC | -0.163
40 | ACGTAAGG | -0.112
41 | CGAATCGA | 0.00445
42 | GAGTTCGA | 0.0349
43 | CGACCTAC | -0.114
44 | AGGTTATA | 0.469
45 | CCAGGGGA | -0.0512
46 | GATGACCC | 0.403
47 | AGAACCAG | 0.0863
48 | ACTGTTCT | -0.0178
49 | AATGAATG | 0.0096
50 | CTCCTAAA | -0.147

Row | Sequence | PBM E-score
51 | GCCAGACA | 0.0344
52 | AACCCTAT | 0.441
53 | ACCCAAGA | 0.152
54 | GGTTACTA | 0.447
55 | TGACCTCA | 0.333
56 | AGGTTGTA | 0.338
57 | CAAAGGTG | 0.0139
58 | GTGAGTCA | -0.0169
59 | ATTACCTG | 0.149
60 | GTTGTATA | 0.117
61 | CTTTCGCC | -0.179
62 | CCTGGTTA | 0.306
63 | ATAGGTAG | 0.172
64 | GCGGTAAC | 0.32
65 | ATAACCAA | 0.437
66 | GATGGCAA | -0.0776
67 | GGTGATGA | 0.338
68 | AACCCTGT | 0.419
69 | CCGGGGTC | 0.348
70 | AGGGAGAA | -0.148
71 | GATTCTTA | 0.177
72 | CAGCTGGA | -0.131
73 | CTACCTGA | 0.00976
74 | CAAGGTCG | 0.263
75 | AACCATTA | 0.365

Row | Sequence | PBM E-score
76 | TAGCAAAA | 0.0555
77 | CTATGAGC | -0.127
78 | CGAAGCAA | -0.00093
79 | CCAGTGTA | -0.00071
80 | CTAACCGA | -0.035
81 | AAAGGTCG | 0.323
82 | ACCCTTAG | 0.432
83 | ACTGTGGG | -0.145
84 | CGGTACCA | 0.303
85 | ACCCGAAG | 0.197
86 | AGCGAATC | -0.083
87 | ATTATACA | 0.0605
88 | AACCCCAC | 0.344
89 | AGACCCTC | 0.092
90 | AACCTCCA | 0.0742
91 | GACCTTAC | 0.13
92 | GAATAACC | 0.438
93 | AGGGTTCC | 0.354
94 | GCCTTTGA | 0.0766
95 | ACACCCTG | 0.21
96 | TACCCTCA | 0.312
97 | AGGTTAAT | 0.315
98 | TACCGATA | 0.102
99 | ATGGTTAA | 0.357
100 | GGGTACTA | 0.335

Row | Sequence | PBM E-score
101 | AAGTTGCT | -0.0577
102 | ACTCTTGC | 0.0703
103 | AGGTTAAC | 0.405
104 | AGAGCGTG | -0.169
105 | AAGAGCTA | -0.0268
106 | GTTATAAA | 0.279
107 | AACCTCTG | 0.306
108 | CGACAACA | 0.0946
109 | TAGACTGA | -0.182
110 | GGCCAGCC | -0.142
111 | CACCTTGA | 0.179
112 | AATTCACC | 0.0819
113 | CGCCCTAG | -0.00248
114 | AGGGTCCG | -0.0112
115 | CAATAACC | 0.468
116 | CAAGGACA | -0.0888
117 | GCCCAACC | -0.0373
118 | CGCCTACG | -0.23
119 | ATAAACCA | 0.121
120 | TACCCTGA | 0.406
121 | GACGCGAA | -0.12
122 | CCTAGAGA | -0.0434
123 | ACGGGTCA | 0.223
124 | ATCCCTAA | 0.006
125 | CGTTGGCC | -0.138

Row | Sequence | PBM E-score
126 | GCGAACCC | 0.00303
127 | GTGGGTAA | 0.0319
128 | AGCGCATG | -0.227
129 | CTGGGTTC | 0.0979
130 | ACAAACCC | 0.0973
131 | AACAGCGG | -0.195
132 | AACGCTGG | -0.174
133 | GCATACCA | -0.0787
134 | CACTGCGC | -0.192
135 | GTGTTGAA | -0.0764
136 | ATGTAACG | 0.0833
137 | GAGTTACC | 0.3
138 | GGATAGAA | 0.0515
139 | ACCTCGCG | 0.109
140 | ACAAAAGC | -0.0458
141 | CACCATGA | 0.00417
142 | ACTAGATA | 0.115
143 | AGCTGTCC | -0.225
144 | GAAGGTCA | 0.232
145 | CGGTCCCA | -0.0137
146 | ACTATCGC | -0.0428
147 | GAAGGGTA | 0.421
148 | ACAGGGTG | 0.199
149 | TGTACCAA | 0.0671
150 | GAGGTTAC | 0.473

Row | Sequence | PBM E-score
151 | GCAACCAA | 0.231
152 | AATTCTAC | 0.104
153 | AGTAGCAG | -0.0921
154 | GGGGTGAC | 0.337
155 | CCCCTAAA | 0.0485
156 | AACTGTTC | -0.0321
157 | ATTGGCAG | -0.219
158 | AGGGTTGA | 0.271
159 | ATCTAGGA | -0.0827
160 | GCACCAAC | -0.00297
161 | TGGTCACA | 0.231
162 | GACCCTGA | 0.304
163 | CTACCCGA | 0.25
164 | AGCACCCG | 0.125
165 | GGCGTACC | 0.0458
166 | AGGGGTTG | 0.337
167 | AACCGCGA | 0.367
168 | ATGGTTAG | 0.316
169 | CAGGGTCG | 0.275
170 | CCCCTAGA | 0.147
171 | ACAAAAAT | 0.234
172 | AAAACCGA | 0.0886
173 | ACCCAGCA | 0.0307
174 | ACCACCCA | 0.252
